Compound activity from PubChem BioAssay.
The list is not random: actives were taken first. Their share in the collection is about 1.4%.
PriA SSB inh = K. pneumoniae PriA-SSBct interaction inhibition | AlphaScreen SSBct-PriA binding, biotinylated peptide | inhibition, % at 33 µM | 430,000 compounds, 0.6% hits | AID 1272365; in the data active means inhibition mostly above about 37%, no sharp cut-off; inactive means mostly below about 20%;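 further: plate controls were negative control peptide for no effect and reference peptide for full effect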
BH1578 lux ind = quorum light induction in luxS cqsA deficient V. cholerae; activation, % at 18.7 µM; AID 588436; 350,000 compounds, 0.16% hits; V. cholerae BH1578 lux reporter, luminescence, 6 h; in the data active means activation mostly above about 9.7%, no sharp cut-off
FadD28 binding = M. tuberculosis FadD28 bisubstrate binding inhibition. FadD28 bisubstrate probe binding, fluorescence polarization. inhibition, % at 12.5 µM. 360,000 compounds, 0.22% hits. AID 588549; in the data active means inhibition above about 8.5%, passing the limit was not always enough
PrPC TRFRET = inhibitors of human cell surface prion protein PrPC. P04156. TR-FRET read-out. inhibition, % at 13.8 µM. 370,000 compounds, 0.43% hits. AID 720596; in the data active means inhibition above about 24%; further: 0% = median of the test wells and 100% = reference compound wells
PrP 5UTR inh = inhibition of PrP 5' UTR reporter expression; inhibition, % (concentration not given with the values); AID 488862; cell-based PrP 5' UTR mRNA reporter, plate reader; 340,000 compounds, 0.35% hits; in the data active means inhibition above about 52%; further: 0 = median of the neutral control wells
Active calls of the source: *; i = inactive; u = inconclusive; x = not tested or not shown; + = active, no number; ! = repeats disagree.

SMILES	PriA SSB inh	BH1578 lux ind	FadD28 binding	PrPC TRFRET	PrP 5UTR inh
Cc1ccc(-c2nc(C#N)c(N3CCCCCC3)o2)cc1	98.8*	x	x	x	x
CSc1cccc(-c2nnc(NC(=O)CCOc3ccccc3)o2)c1	-13.0	x	x	x	x
CC(=O)Oc1ccc(-c2cccc(C(=O)O)c2)cc1	-13.8	i	-2.9	4.6	-13.1
CCCOc1ccc(C=NNc2ccccc2[N+](=O)[O-])c(O)c1	22.8	x	x	x	x
COc1ccc(C=NOCC(=O)Nc2nc3ccccc3s2)cc1	-5.3	x	x	x	x
O=C(Nc1cc(OCc2ccccc2)ncn1)c1ccc(F)cc1	-22.0	x	x	x	x
COc1ccc(N2CCN(C(=O)c3csc(Nc4ccccc4)n3)CC2)cc1	38.0	x	x	x	x
CC(=O)N1CCC(CN2CCc3sccc3C2)CC1	-17.0	x	x	x	x
Cc1nc(N2CCN(Cc3ccc(Cl)cc3)CC2)c2oc3ccccc3c2n1	0.4	-0.9	-3.4	-1.4	0.3
Clc1nc(-c2ccccn2)n[nH]1	163.0*	x	x	x	x
O=S(=O)(O)c1cc(O)c2c(O)c(N=Nc3cc(Cl)ccc3O)c(S(=O)(=O)O)cc2c1	57.7*	i	u	x	-3.1
O=C(O)c1ccc(Nc2cc(Cl)c3nonc3c2[N+](=O)[O-])cc1	4.7	-0.2	4.6	-42.5	-13.3
O=c1c(O)cccc2cc(O)c(O)c(O)c12	x	0.6	16.0*	9.3	8.3
Cc1nnc(NC(=O)c2cccc(F)c2)s1	8.1	x	-0.3	0.3	-14.7
COC(=O)c1ccc(Sc2ccc(C)cc2)c(N)c1	-58.2	-0.2	-5.3	17.1	-34.6
COc1ccc(NC(=S)N/N=C2\CC(C)(C)Oc3ccc(O)cc32)cc1	x	-0.2	0.0	7.1	-3.4
Brc1ccc(-c2nn3c(-c4ccccn4)nnc3s2)o1	92.9*	i	-0.8	-7.2	-22.0
Cc1cc(S(=O)(=O)Oc2cccc3cccnc23)ccc1F	-34.0	x	x	x	x
CCCOc1cc(N)ccc1C(=O)OCCN(CC)CC	4.2	i	-0.4	-3.9	0.8
CCCN1CCN(CCCNC(=O)c2ccc3nc(N4CCCCC4)sc3c2)CC1	99.9*	-0.3	-0.7	4.0	-55.2
CC(=O)N1CCc2cc(-c3ccncc3)ccc21	-3.0	x	x	x	x
COc1cc(/C=N/NC(=O)CSc2cccc3cccnc23)cc(OC)c1OC	+	x	x	x	x
Cc1cccc(NN=C(C(N)=O)C2=NC(C)(C)Cc3ccccc32)c1	56.9*	x	x	x	x
N=C(N)Sc1c(-c2ccccc2)[nH]c2ccccc12	37.0*	x	x	x	x
CCSc1nnc(NC(=O)c2ccccn2)s1	86.4*	i	-1.2	0.0	-17.6
SMILES	PriA SSB inh	BH1578 lux ind	FadD28 binding	PrPC TRFRET	PrP 5UTR inh
CCCN1CCCc2cc(CCNC(=O)c3cccc(F)c3)ccc21	41.0*	x	x	x	x
O=C(Nc1nc(-c2ccccn2)cs1)C(c1ccccc1)c1ccccc1	37.2	x	x	x	x
O=C(c1ncn[nH]1)N1CCc2nc3ccccn3c(=O)c2C1	-13.0	x	x	x	x
CC1CCCN(C(=O)c2ccc3c(c2NCCO)C(=O)c2ccccc2C3=O)C1 (stereo unspecified)	64.1*	0.2	-0.6	-70.5	-10.9
CCOc1ccccc1N(CC(=O)Nc1cccnc1)S(C)(=O)=O	-11.0	0.4	-3.4	1.0	-19.5
COc1ccc(CC(=O)Nc2nnc(SCc3ccccc3)s2)cc1S(=O)(=O)N1CCOCC1	-3.6	i	13.1*	-5.9	-17.5
O=C1/C(=C/c2ccco2)Oc2c1ccc1c2CN(Cc2ccccn2)CO1	97.0*	x	x	x	x
CC12CC(O)C3c4ccc(O)cc4CCC3C1CCC2=NO (stereo unspecified)	-3.4	x	x	x	x
Cc1ccc(S(=O)(=O)Nc2c(S(=O)(=O)c3ccccc3)c3nc4ccccc4nc3n2CCc2ccccc2)cc1	44.8	x	x	x	x
Cn1c(=O)c2[nH]c(CNc3ccc(C(=O)O)cc3)nc2n(C)c1=O	72.3*	i	-1.1	7.9	-14.7
COc1cc(OC)c(NCCC(=O)c2cccs2)cc1Cl	90.0	x	x	x	x
Cc1cc(C)n(-c2nc3ccccc3c3nc(C)nn23)n1	104.2*	-0.1	-1.3	-1.5	-16.1
Nc1ccccc1S(N)(=O)=O	-18.1	i	-2.6	-5.2	-18.5
Cc1cc(C)c2sc(N(CCCN(C)C)C(=O)c3ccc(S(=O)(=O)N4CCCc5ccccc54)cc3)nc2c1	47.0*!	i	u	-10.3	-16.8
